Drawing on PubChem BioAssay AID620 (Sanford-Burnham Center for Chemical Genomics, 2007), this text covers cytotoxicity for 110 molecules.

The whole screen tested about 87,000 compounds, of which about 360 (0.41%) were called active. What follows is part of a selection rich in actives, with near analogues and random picks from the rest. Values without a mark were called inactive. Rule as the data show it: active = cytotoxicity above about 50%; inactive = the rest.

The assay is described as follows: HT1080 cell viability loss – fluorescence readout (AID 620).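 Also: cells exposed to compound overnight then 4 h with Alamar Blue; 0% = vehicle DMSO and 100% = killing control.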 The following applies: at 10 µM, hits give high values.
Turning to `COc1ccc(-c2cc(C(F)(F)F)n3nc(C)cc3n2)cc1`, the cytotoxicity was -1.8%.
In the case of `COC(=O)c1sc(NC(=O)c2oc3ccccc3c2C)nc1C`, the cytotoxicity was -14.4%.
Regarding `Cc1nn(C)c(C)c1NC(=O)c1ccnn1C`, the cytotoxicity is -16.7%.
For `COc1ccc2nc(NC(=O)c3cccc(OCc4c(C)noc4C)c3)sc2c1` the value was 57.3% (active); for `Fc1ccc(C2=Nn3c(nnc3-c3n[nH]c4c3CCC4)SC2)cc1`, 5.8%; for `CN(C)S(=O)(=O)c1ccc(S(=O)(=O)N(Cc2ccco2)Cc2ccccc2Cl)cc1`, -1.9%.
In the case of `COc1ccc(-c2nnc(Nc3nc4c(OC)cccc4s3)o2)c(OC)c1`, the cytotoxicity was 8.4%.
`Cc1ccc(NC(=O)/C(C#N)=C/c2cccs2)c(C)c1`: the cytotoxicity is -7.9%.
For the molecule `COCCOC(=O)c1[nH]c2c(c1C)C(=O)CC(c1ccc(N(C)C)cc1)C2` (stereo not given), the cytotoxicity is -0.7%.
As to `Cc1cc(NC(=O)Nc2cc(C)nn2-c2ccccc2)n(-c2ccccc2)n1`, the cytotoxicity is 4.3%.
Turning to `O=C(CSCc1c(Cl)cccc1Cl)NCc1ccco1`, the cytotoxicity is 6.4%.
For `O=C(O)C1CC=CCC1C(=O)N1CCc2ccccc21` (stereo not given) the value was -3.6%; for `CCCC(=O)N1CCN(c2ccc(NC(=O)c3cc4ccccc4o3)cc2Cl)CC1`, 69.8% (active); for `COc1cc(C2CC(=O)c3cnc(N)nc3C2)cc(OC)c1OC` (stereo not given), 0.9%.
Take `Cc1csc(NC(=O)CN2C(=O)C3CC=CCC3C2=O)n1` (stereo not given): the cytotoxicity was -13.5%.
`Cc1nn(-c2ccccc2)c2sc(C(=O)OCN3C(=O)c4ccccc4C3=O)cc12`: the cytotoxicity is -4%.
With `Cn1c(=O)c2c(nc(NCc3ccccc3)n2Cc2ccc(F)cc2)n(C)c1=O`, the cytotoxicity was -1.5%.
Consider `CCOC(=O)c1[nH]c(C)c(C(=O)c2ccc(C)cc2)c1C`, for which the cytotoxicity is 59.5% (active).
For the molecule `O=c1oc2c(CN3CCOCC3)c(O)c(Cl)cc2c2c1CCC2`, the cytotoxicity is 7.1%.
To `CCOC(=O)c1[nH]c(C)c(C(=O)Nc2ccc(Cl)cc2)c1C` belongs 0.6%; to `CCCNC(=O)C1CN(S(=O)(=O)c2ccccc2)CCN1S(=O)(=O)c1ccccc1` (stereo not given), 3.1%; to `COc1ccccc1N1CCN(C(=O)C2CCN(S(=O)(=O)c3ccccc3)CC2)CC1`, -0.7%.
With `Cc1ccc(C2NC(=O)c3ccccc3N2)s1` (stereo not given), the cytotoxicity is 57.7% (active).
Take `Cc1ccc(NC2=NC3(CCCCC3)N=C(N)N2)c(C)c1`: the cytotoxicity was 33%.
To `Cc1cc(C)cc(N(CC(=O)N2CCN(Cc3ccccc3)CC2)S(=O)(=O)c2c(C)noc2C)c1` belongs -0.8%.
For `Cc1nn(-c2ccccc2)c(N2CCCC2)c1/C=N/n1cnc2scc(-c3ccccc3)c2c1=O`, the cytotoxicity is -0.7%.
Consider `Cc1ccc2nc(N/N=C\c3ccc([N+](=O)[O-])o3)nc(-c3ccccc3)c2c1`, for which the cytotoxicity is 13.6%.
As to `CC(=O)O[C@@]12CO[C@@H]1C[C@H](O)[C@@]1(C)C(=O)[C@H](O)C3=C(C)[C@@H](OC(=O)[C@H](O)[C@@H](NC(=O)OC(C)(C)C)c4ccccc4)C[C@](O)([C@@H](OC(=O)c4ccccc4)[C@H]21)C3(C)C`, the cytotoxicity was 53.7% (active).
Turning to `COc1cc(NC(=O)C2CCCO2)c(C(=O)O)cc1OC` (stereo not given), the cytotoxicity was 6.7%.
On to `O=C(COc1ccccc1)N1CCN(S(=O)(=O)c2ccc(Cl)cc2)CC1`, for which the cytotoxicity is 17.2%.
`COCCNC(=O)CN(Cc1ccc2c(c1)OCO2)C(=O)CCC(=O)Nc1nccs1`: the cytotoxicity is -8.1%.
For the molecule `CCOC(=O)c1c(C)[nH]c(C(=O)COC(=O)CNC(=O)C2CCCCC2)c1C`, the cytotoxicity was 0.3%.
For `Cc1cc(N)n(-c2ncnc3scc(-c4ccc(Cl)cc4)c23)n1` the value was 7.2%; for `O=C1c2ccccc2OC2(C=Cc3ccccc3O2)N1Cc1ccccc1` (stereo not given), 15.6%; for `COc1ccccc1C(=O)N1CCN(c2cccc(C(F)(F)F)c2)CC1`, 58.7% (active).
With `O=c1cc(-c2ccccc2)[nH]c2ccccc12`, the cytotoxicity was 67.1% (active).
On to `CCCCS(=O)(=O)/C=C/[C@H]1[C@H](S(=O)(=O)CCCC)[C@H]2C=C[C@@H]1C2`, for which the cytotoxicity was 0.3%.
Regarding `CSc1nnc(-c2ccccc2)o1`, the cytotoxicity was -3.8%.
With `COc1cc(C2C(C#N)=C(N)Oc3cc(O)ccc32)cc2c1OCO2` (stereo not given), the cytotoxicity was -6.6%.
For `COc1cc(C2=NOC(C(=O)NCc3ccc(F)cc3)C2)cc(OC)c1OC` (stereo not given) the value was 64.5% (active).
`O=C(C1CC1)N1CCN=C1SCc1ccccc1Cl`: the cytotoxicity is -3.4%.
Turning to `OCCc1ccc(-c2ccc(Cl)cc2)o1`, the cytotoxicity is 0.4%.
For `CCSc1nnnn1-c1ccccc1` the value was 11%; for `COc1ccc(Cl)cc1N(CC(=O)Nc1ccccc1C(=O)NCc1ccco1)S(C)(=O)=O`, 4.2%.
Take `COc1cc(CNc2cc(C)ccc2C)cc(OC)c1OC`: the cytotoxicity was -14.1%.
For `CN1CCN(c2ccc(Cl)cc2NS(=O)(=O)c2ccccc2Cl)CC1` the value was -1.9%.
On to `C=CCSc1ncc(C#N)c(N)n1`, for which the cytotoxicity is 14.9%.
For the molecule `CCCCOC(=O)c1ccc(NC(=O)CSc2nncn2C)cc1`, the cytotoxicity was 61.2% (active).
As for `C=Cn1c(C(=O)O)cc(CC)c1-c1ccccc1`, the cytotoxicity was -2.7%.
With `COc1ccc2c(Cl)c(-c3nnc4n3CCCCC4)sc2c1`, the cytotoxicity is -8.8%.
As to `C#CC(C)(CC)NC(=O)Cn1nnc(-c2ccc(S(C)(=O)=O)cc2)n1` (stereo not given), the cytotoxicity is -5.1%.
To `COc1cc(C2C(C#N)=C(C)NC3=C2C(=O)c2ccccc23)cc(OC)c1OC` (stereo not given) belongs 68.6% (active); to `CCCCc1ccc(-c2nc(N)n[nH]2)cc1`, 5.5%; to `COc1ccc(-n2c(Cc3cccn3C)nnc2SCC(=O)N2CCCc3ccccc32)cc1`, 0.6%.
For `CCCCNc1c(C(=O)OCC)c(=O)[nH]c2ccccc12`, the cytotoxicity was 0.1%.
In the case of `O=c1nc(N2CCOCC2)ccn1Cc1ccc(Br)cc1`, the cytotoxicity was -6.8%.
Turning to `CC(=O)Nc1ccc2c(c1)nc(CN1CCCC1)n2C`, the cytotoxicity is -8.7%.
For the molecule `Cn1c(=O)c2c(nc(CN3CCN(c4ccccc4)CC3)n2CCN2CCOCC2)n(C)c1=O`, the cytotoxicity is 8.9%.
As for `O=C(O)c1ccccc1C(=O)N1CCN(c2cccc(Cl)c2)CC1`, the cytotoxicity is 8.7%.
For `COc1ccccc1NC(=O)c1oc2ccccc2c1NC(=O)c1ccco1` the value was 0.3%; for `O=C1CCCN1c1ccc(S(=O)(=O)NCCOc2ccccc2)cc1`, -6.1%; for `CC(C)=CCC/C(C)=C/CC(C)(C)CNCCN1CCNCC1`, 56.1% (active).
Consider `COCc1[nH]nc2c1C(c1ccccc1Cl)C(C#N)=C(N)O2` (stereo not given), for which the cytotoxicity is -4.4%.
`CCOc1ccc(NC(=O)Cn2nnc(C(=O)NCc3ccco3)c2N)cc1`: the cytotoxicity was 11.4%.
Turning to `COc1ccc(OC)c(NC(=O)CN2C(=O)c3ccccc3S2(=O)=O)c1`, the cytotoxicity was -3.4%.
In the case of `Cc1cccc(C)c1-n1c(C)cc(/C=C2\NC(=O)NC2=O)c1C`, the cytotoxicity was 15.3%.
In the case of `CCN(CC)c1ccc(C(=S)N2CCN(c3ccccc3)CC2)cc1`, the cytotoxicity is -2.9%.
As for `COc1ccc(NS(=O)(=O)c2cc(C)ccc2C)cc1`, the cytotoxicity was 2.8%.
For `c1ccc2[nH]c(CSc3nc4ccccc4s3)nc2c1` the value was -3.3%; for `CC1CCc2c(sc3ncnc(SCC(=O)c4ccccc4)c23)C1` (stereo not given), 4.4%; for `O=C(Nc1cccc(-c2cnc3ccccc3n2)c1)c1ccco1`, -2.2%.
Consider `O=S(=O)(c1ccc2c(c1)C(=NO)c1cc(S(=O)(=O)N3CCCCC3)ccc1-2)N1CCCCC1`, for which the cytotoxicity was 102% (active).
Regarding `CC1=CC(C)(C)N(C(=O)c2ccccc2)c2ccc(C)cc21`, the cytotoxicity was -8.8%.
In the case of `CC1CCCCC1NC(=O)CSc1nncs1` (stereo not given), the cytotoxicity was -0.9%.
As to `O=C(NCc1ccco1)C1CCC(CNS(=O)(=O)c2cccc3cccnc23)CC1` (stereo not given), the cytotoxicity is -8.6%.
Consider `Oc1ccc(CN2CCc3ccccc3C2)c2cccnc12`, for which the cytotoxicity was 33.5%.
For the molecule `CC1=CC(C)(C)N(S(=O)(=O)c2ccc(C)cc2)c2cc(C)ccc21`, the cytotoxicity is 63.7% (active).
Consider `Cc1ccc(-n2c(C)nc3c(cnn3-c3ccc(F)cc3)c2=O)cc1`, for which the cytotoxicity is -1.6%.
For `COc1ccccc1NC(=S)NNC(=O)c1ccc(Cl)cc1Cl`, the cytotoxicity was -4%.
With `CCCc1nc2sc3ccccc3c(=O)c2c(=O)n1Cc1ccco1`, the cytotoxicity is 21%.
As to `CCOc1ccc(-c2cc(C(=O)O)c3ccccc3n2)cc1`, the cytotoxicity was 23.3%.
In the case of `O=C(CC1(O)C(=O)Nc2cc(Cl)cc(Cl)c21)c1ccccc1O` (stereo not given), the cytotoxicity was -66.6%.
In the case of `Cc1cc(C)cc(C(=O)N2CC(C)OC(C)C2)c1` (stereo not given), the cytotoxicity was -14.9%.
With `CC1CC(=O)N(CC(=O)N2CCCC2)c2ccccc2S1` (stereo not given), the cytotoxicity was 1.5%.
To `O=S(=O)(C/C(=C/CO)S(=O)(=O)c1ccccc1)c1ccccc1` belongs 51.2% (active).
For `CCOc1ccccc1NC(=O)CN(c1ccc(OC)cc1)S(=O)(=O)c1c(C)noc1C` the value was 53.1% (active).
Consider `O=C1CC(c2ccc3c(c2)OCO3)c2cc3c(cc2N1)OCCO3` (stereo not given), for which the cytotoxicity was 8.1%.
In the case of `Clc1ccc(C2C3=C(Nc4ncnn42)c2ccccc2CC3)cc1` (stereo not given), the cytotoxicity was -2.4%.
As for `Cc1ccc(NS(=O)(=O)c2ccccc2Cl)c2c1CC(C)(C)O2`, the cytotoxicity is 62.3% (active).
As for `COc1ccc(S(=O)(=O)Nc2cc(Cl)ccc2OC)cc1`, the cytotoxicity is 70.9% (active).
Consider `CC(C)CC(NC(=O)C1CCC(C)CC1)C(=O)NCc1ccccn1` (stereo not given), for which the cytotoxicity was 23.1%.
Regarding `Cn1c(SCC(=O)Nc2ccc3c(c2)OCO3)nnc1-c1cnccn1`, the cytotoxicity was 13.4%.
Regarding `COc1ccccc1-c1nnc(Nc2nc3c(OC)cccc3s2)o1`, the cytotoxicity is 51.8% (active).
For `N#CCCCSc1nnc(-c2ccccn2)o1`, the cytotoxicity was 0.3%.
To `COC(=O)N1[C@H](C)C=C[C@]1(Cc1ccccc1)C(=O)OC` belongs -24.7%.
Take `CC(C)C1N=C2c3ccccc3N=C(SCc3cc(=O)n4ccccc4n3)N2C1=O` (stereo not given): the cytotoxicity is 2.9%.
Turning to `CC(=O)N(c1ccc(Cl)cc1)c1c[nH]c2ccccc12`, the cytotoxicity was 3.1%.
Take `O=C(O)C1C2CCC(O2)C1C(=O)Nc1cnn(Cc2ccccc2)c1` (stereo not given): the cytotoxicity was 13%.
On to `COc1cc2[nH]cc(C(=O)NCCc3ccccc3)c(=O)c2cc1OC`, for which the cytotoxicity was 5.3%.
For `COC(=O)c1c(N)sc(C(C)=O)c1C` the value was -8.8%.
Consider `CCc1ccc(C2=CC(c3cc(Br)ccc3F)n3ncnc3N2)cc1` (stereo not given), for which the cytotoxicity is 44.7%.
For `O=C(NCC(c1cccnc1)N1CCN(c2ccccc2)CC1)OCc1ccccc1` (stereo not given), the cytotoxicity was 3.4%.
Regarding `CCOc1ccccc1NS(=O)(=O)c1ccc(Br)s1`, the cytotoxicity was 20.7%.
In the case of `CCCCNC(=O)c1ccc2c(c1)N(CC)C(=O)c1ccccc1S2(=O)=O`, the cytotoxicity was -4.4%.
For `COC(=O)[C@@]1(Cc2ccc(F)cc2)[C@H]2c3cc(C(=O)N4CCCC4)n(CCc4ccc(O)c(O)c4)c3C[C@H]2CN1C(=O)c1ccccc1` the value was -15.9%; for `Cc1cccc2cc3c(N)c(C(=O)N4CCOCC4)sc3nc12`, 59% (active).
For the molecule `O=C(C(NS(=O)(=O)c1cccs1)c1ccccc1)N1CCN(c2ccccc2F)CC1` (stereo not given), the cytotoxicity is 1.9%.
As to `Cc1cc(C)nc(N2CCN(c3nc(C)nc4c3oc3ccccc34)CC2)n1`, the cytotoxicity is -3.6%.
As to `Cc1c(C(=O)OC2CCCC2)[nH]c2c1C(=O)CC(c1ccco1)C2` (stereo not given), the cytotoxicity is 64.9% (active).
In the case of `N#Cc1cn(CCCOc2ccccc2)c2ccccc12`, the cytotoxicity was 24.2%.
